Measurements taken from PubChem BioAssay AID1159580 (chemical genetic matrix, 2015).
Among all 5,500 compounds or so, about 2,000 (36%) were called active. Not shown: some 18% with an inconclusive outcome. No stated cut-off is given here; in the data, active means normalized growth mostly below about 0.91 (no sharp cut-off); inconclusive means no clear call, values can overlap the other calls; inactive means mostly above about 0.92. Some of the results follow.

Test: chemical genetic growth profiling, strain panel (AID 1159580);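 further: tested at 20 µM; growth read once vehicle control cultures reached saturation at 30 °C; 1 = growth at the plate median or of vehicle wells; lower values mean less growth of the strain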
Details: growth OD

Measured: normalized growth

O=C(/C=C(\O)c1ccccc1)c1ccccc1O
inactive: S. cerevisiae deletion strains, locus YBR021W, strain FUR4, active compounds read low 0.939 | S. cerevisiae deletion strains, locus YDL005C, strain med2, active compounds read low 0.941 | S. cerevisiae deletion strains, locus YDR195W, strain ref2 1.06 | S. cerevisiae deletion strains, locus YGL078C, strain dbp3, active compounds read low 0.986 | S. cerevisiae deletion strains, locus YGR078C, strain PAC10, active compounds read low 0.914 | S. cerevisiae deletion strains, locus YGR252W, strain gcn5, active compounds read low 0.872 | S. cerevisiae deletion strains, locus YHR013C, strain ard1, active compounds read low 0.865 | S. cerevisiae deletion strains, locus YHR094C, strain hxt1, active compounds read low 0.935 | S. cerevisiae deletion strains, locus YIL125W, strain kgd1, active compounds read low 0.98 | S. cerevisiae deletion strains, locus YJL115W, strain asf1, active compounds read low 0.94 | S. cerevisiae deletion strains, locus YJL168C, strain set2, active compounds read low 0.958 | S. cerevisiae deletion strains, locus YKL068W, active compounds read low 0.969 | S. cerevisiae deletion strains, locus YKL085W, strain MDH1 (second series), active compounds read low 0.963 | S. cerevisiae deletion strains, locus YKL085W, strain MDH1, active compounds read low 0.963 | S. cerevisiae deletion strains, locus YLR102C, strain apc9, active compounds read low 0.997 | S. cerevisiae deletion strains, locus YLR342W, strain FKS1 (second series), active compounds read low 0.849 | S. cerevisiae deletion strains, locus YLR384C, strain iki3, active compounds read low 0.92 | S. cerevisiae deletion strains, locus YMR078C, strain ctf18, active compounds read low 0.948 | S. cerevisiae deletion strains, locus YMR125W, strain sto1, active compounds read low 0.991 | S. cerevisiae deletion strains, locus YNL067W, strain RPL9B, active compounds read low 0.929 | S. cerevisiae deletion strains, locus YNL128W, strain TEP1, active compounds read low 0.855 | S. cerevisiae deletion strains, locus YNL248C, strain rpa49, active compounds read low 0.91 | S. cerevisiae deletion strains, locus YNL250W, strain rad50, active compounds read low 0.97 | S. cerevisiae deletion strains, locus YNL271C, strain bni1, active compounds read low 0.951 | S. cerevisiae deletion strains, locus YNL298W, strain CLA4, active compounds read low 0.926 | S. cerevisiae deletion strains, locus YNL307C, strain MCK1, active compounds read low 0.928 | S. cerevisiae deletion strains, locus YOL012C, strain htz1 0.3 | S. cerevisiae deletion strains, locus YOR061W, strain CKA2, active compounds read low 0.93 | S. cerevisiae deletion strains, locus YOR080W, strain dia2, active compounds read low 0.929 | S. cerevisiae deletion strains, locus YOR136W, strain idh2, active compounds read low 0.939 | S. cerevisiae deletion strains, locus YOR316C, strain cot1, active compounds read low 0.941 | S. cerevisiae deletion strains, locus YPL106C, strain sse1, active compounds read low 0.933 | S. cerevisiae deletion strains, locus YPR119W, strain clb2, active compounds read low 0.951 | S. cerevisiae deletion strains, locus YPR141C, strain kar3, active compounds read low 0.967
active: S. cerevisiae deletion strains, locus YAL021C, strain ccr4, active compounds read low 0.843 | S. cerevisiae deletion strains, locus YAL026C, strain drs2, active compounds read low 0.775 | S. cerevisiae deletion strains, locus YAL030W, strain snc1, active compounds read low 0.827 | S. cerevisiae deletion strains, locus YBL061C, strain skt5, active compounds read low 0.776 | S. cerevisiae deletion strains, locus YBR009C, strain hhf1, active compounds read low 0.667 | S. cerevisiae deletion strains, locus YBR023C, strain chs3, active compounds read low 0.778 | S. cerevisiae deletion strains, locus YBR171W, strain sec66, active compounds read low 0.807 | S. cerevisiae deletion strains, locus YBR229C, strain ROT2, active compounds read low 0.778 | S. cerevisiae deletion strains, locus YBR231C, strain swc5, active compounds read low 0.65 | S. cerevisiae deletion strains, locus YBR279W, strain paf1, active compounds read low 0.865 | S. cerevisiae deletion strains, locus YCL011C, strain gbp2, active compounds read low 0.681 | S. cerevisiae deletion strains, locus YCL016C, strain dcc1, active compounds read low 0.836 | S. cerevisiae deletion strains, locus YCL029C, strain bik1, active compounds read low 0.593 | S. cerevisiae deletion strains, locus YCL061C, strain MRC1, active compounds read low 0.812 | S. cerevisiae deletion strains, locus YCL069W, strain vba3, active compounds read low 0.843 | S. cerevisiae deletion strains, locus YCR088W, strain abp1, active compounds read low 0.877 | S. cerevisiae deletion strains, locus YDL035C, strain GPR1, active compounds read low 0.791 | S. cerevisiae deletion strains, locus YDL040C, strain nat1, active compounds read low 0.918 | S. cerevisiae deletion strains, locus YDL074C, strain BRE1, active compounds read low 0.28 | S. cerevisiae deletion strains, locus YDL101C, strain DUN1, active compounds read low 0.595 | S. cerevisiae deletion strains, locus YDL134C, strain PPH21, active compounds read low 0.827 | S. cerevisiae deletion strains, locus YDL185W, strain tfp1, active compounds read low 0.817 | S. cerevisiae deletion strains, locus YDL192W, strain arf1, active compounds read low 0.776 | S. cerevisiae deletion strains, locus YDR001C, strain nth1, active compounds read low 0.903 | S. cerevisiae deletion strains, locus YDR069C, strain doa4, active compounds read low 0.701 | S. cerevisiae deletion strains, locus YDR101C, strain arx1, active compounds read low 0.665 | S. cerevisiae deletion strains, locus YDR137W, strain rgp1, active compounds read low 0.402 | S. cerevisiae deletion strains, locus YDR159W, strain sac3, active compounds read low 0.682 | S. cerevisiae deletion strains, locus YDR162C, strain NBP2, active compounds read low 0.794 | S. cerevisiae deletion strains, locus YDR297W, strain sur2, active compounds read low 0.856 | S. cerevisiae deletion strains, locus YDR318W, strain mcm21, active compounds read low 0.844 | S. cerevisiae deletion strains, locus YDR334W, strain swr1, active compounds read low 0.687 | S. cerevisiae deletion strains, locus YDR335W, strain msn5, active compounds read low 0.857 | S. cerevisiae deletion strains, locus YDR388W, active compounds read low 0.736 | S. cerevisiae deletion strains, locus YDR392W, strain spt3, active compounds read low 0.71 | S. cerevisiae deletion strains, locus YDR502C, strain sam2, active compounds read low 0.845 | S. cerevisiae deletion strains, locus YEL003W, strain gim4, active compounds read low 0.709 | S. cerevisiae deletion strains, locus YEL037C, strain rad23, active compounds read low 0.868 | S. cerevisiae deletion strains, locus YEL061C, strain CIN8 (second series), active compounds read low 0.903 | S. cerevisiae deletion strains, locus YEL061C, strain CIN8, active compounds read low 0.826 | S. cerevisiae deletion strains, locus YER015W, strain faa2, active compounds read low 0.685 | S. cerevisiae deletion strains, locus YER016W, strain bim1, active compounds read low 0.88 | S. cerevisiae deletion strains, locus YER110C, active compounds read low 0.787 | S. cerevisiae deletion strains, locus YER111C, strain swi4, active compounds read low 0.871 | S. cerevisiae deletion strains, locus YER155C, strain BEM2 (second series), active compounds read low 0.755 | S. cerevisiae deletion strains, locus YER155C, strain BEM2, active compounds read low 0.413 | S. cerevisiae deletion strains, locus YER167W, strain BCK2, active compounds read low 0.554 | S. cerevisiae deletion strains, locus YFR010W, strain ubp6, active compounds read low 0.766 | S. cerevisiae deletion strains, locus YGL086W, strain mad1, active compounds read low 0.794 | S. cerevisiae deletion strains, locus YGL167C, strain pmr1, active compounds read low 0.895 | S. cerevisiae deletion strains, locus YGL173C, strain kem1, active compounds read low 0.779 | S. cerevisiae deletion strains, locus YGL227W, strain vid30, active compounds read low 0.906 | S. cerevisiae deletion strains, locus YGL240W, strain doc1, active compounds read low 0.758 | S. cerevisiae deletion strains, locus YGL248W, strain PDE1, active compounds read low 0.491 | S. cerevisiae deletion strains, locus YGL253W, strain hxk2, active compounds read low 0.543 | S. cerevisiae deletion strains, locus YGR135W, strain pre9, active compounds read low 0.836 | S. cerevisiae deletion strains, locus YHR027C, strain rpn1, active compounds read low 0.637 | S. cerevisiae deletion strains, locus YHR030C, strain SLT2, active compounds read low 0.854 | S. cerevisiae deletion strains, locus YHR079C, strain IRE1 (second series), active compounds read low 0.554 | S. cerevisiae deletion strains, locus YHR129C, strain ARP1, active compounds read low 0.527 | S. cerevisiae deletion strains, locus YHR142W, strain chs7, active compounds read low 0.648 | S. cerevisiae deletion strains, locus YHR200W, strain rpn10, active compounds read low 0.863 | S. cerevisiae deletion strains, locus YIL066C, strain RNR3, active compounds read low 0.696 | S. cerevisiae deletion strains, locus YIL073C, strain SPO22, active compounds read low 0.301 | S. cerevisiae deletion strains, locus YIR030C, strain dcg1, active compounds read low 0.592 | S. cerevisiae deletion strains, locus YJL092W, strain hpr5, active compounds read low 0.87 | S. cerevisiae deletion strains, locus YJL095W, strain BCK1 (second series), active compounds read low 0.741 | S. cerevisiae deletion strains, locus YJL095W, strain BCK1, active compounds read low 0.254 | S. cerevisiae deletion strains, locus YJL129C, strain trk1, active compounds read low 0.741 | S. cerevisiae deletion strains, locus YJL134W, strain LCB3, active compounds read low 0.908 | S. cerevisiae deletion strains, locus YJL154C, strain vps35, active compounds read low 0.918 | S. cerevisiae deletion strains, locus YJL164C, strain tpk1, active compounds read low 0.695 | S. cerevisiae deletion strains, locus YJL166W, strain qcr8, active compounds read low 0.546 | S. cerevisiae deletion strains, locus YJL187C, strain SWE1 (second series), active compounds read low 0.456 | S. cerevisiae deletion strains, locus YJL187C, strain SWE1, active compounds read low 0.785 | S. cerevisiae deletion strains, locus YKL009W, strain mrt4, active compounds read low 0.78 | S. cerevisiae deletion strains, locus YKL160W, strain elf1, active compounds read low 0.823 | S. cerevisiae deletion strains, locus YKL190W, strain CNB1, active compounds read low 0.902 | S. cerevisiae deletion strains, locus YKR001C, strain vps1, active compounds read low 0.73 | S. cerevisiae deletion strains, locus YKR026C, strain gcn3, active compounds read low 0.895 | S. cerevisiae deletion strains, locus YKR091W, strain srl3, active compounds read low 0.904 | S. cerevisiae deletion strains, locus YLL001W, strain dnm1, active compounds read low 0.769 | S. cerevisiae deletion strains, locus YLL026W, active compounds read low 0.864 | S. cerevisiae deletion strains, locus YLL041C, strain sdh2, active compounds read low 0.869 | S. cerevisiae deletion strains, locus YLR027C, strain aat2, active compounds read low 0.685 | S. cerevisiae deletion strains, locus YLR039C, strain RIC1, active compounds read low 0.137 | S. cerevisiae deletion strains, locus YLR058C, strain SHM2, active compounds read low 0.442 | S. cerevisiae deletion strains, locus YLR221C, strain rsa3, active compounds read low 0.601 | S. cerevisiae deletion strains, locus YLR258W, strain gsy2, active compounds read low 0.818 | S. cerevisiae deletion strains, locus YLR262C, strain YPT6 (second series), active compounds read low 0.391 | S. cerevisiae deletion strains, locus YLR262C, strain YPT6, active compounds read low 0.463 | S. cerevisiae deletion strains, locus YLR268W, strain sec22, active compounds read low 0.836 | S. cerevisiae deletion strains, locus YLR320W, strain mms22, active compounds read low 0.767 | S. cerevisiae deletion strains, locus YLR342W, strain FKS1, active compounds read low 0.903 | S. cerevisiae deletion strains, locus YLR357W, strain rsc2, active compounds read low 0.785 | S. cerevisiae deletion strains, locus YLR370C, strain arc18, active compounds read low 0.864 | S. cerevisiae deletion strains, locus YLR371W, strain rom2, active compounds read low 0.801 | S. cerevisiae deletion strains, locus YLR418C, strain cdc73, active compounds read low 0.64 | S. cerevisiae deletion strains, locus YML016C, strain PPZ1, active compounds read low 0.633 | S. cerevisiae deletion strains, locus YML032C, strain rad52, active compounds read low 0.453 | S. cerevisiae deletion strains, locus YML120C, strain ndi1, active compounds read low 0.589 | S. cerevisiae deletion strains, locus YML124C, strain tub3, active compounds read low 0.901 | S. cerevisiae deletion strains, locus YMR058W, strain fet3, active compounds read low 0.21 | S. cerevisiae deletion strains, locus YMR129W, active compounds read low 0.847 | S. cerevisiae deletion strains, locus YMR205C, strain PFK2, active compounds read low 0.613 | S. cerevisiae deletion strains, locus YMR223W, strain ubp8, active compounds read low 0.826 | S. cerevisiae deletion strains, locus YMR231W, strain pep5, active compounds read low 0.083 | S. cerevisiae deletion strains, locus YMR307W, strain GAS1, active compounds read low 0.523 | S. cerevisiae deletion strains, locus YNL071W, strain lat1, active compounds read low 0.581 | S. cerevisiae deletion strains, locus YNL153C, strain GIM3, active compounds read low 0.582 | S. cerevisiae deletion strains, locus YNL209W, strain ssb2, active compounds read low 0.648 | S. cerevisiae deletion strains, locus YNL233W, strain BNI4, active compounds read low 0.707 | S. cerevisiae deletion strains, locus YNL322C, strain KRE1 (second series), active compounds read low 0.789 | S. cerevisiae deletion strains, locus YNR049C, strain mso1, active compounds read low 0.892 | S. cerevisiae deletion strains, locus YNR052C, strain pop2, active compounds read low 0.556 | S. cerevisiae deletion strains, locus YOL147C, strain pex11, active compounds read low 0.531 | S. cerevisiae deletion strains, locus YOR001W, strain rrp6, active compounds read low 0.733 | S. cerevisiae deletion strains, locus YOR069W, strain VPS5, active compounds read low 0.719 | S. cerevisiae deletion strains, locus YOR070C, strain gyp1, active compounds read low 0.921 | S. cerevisiae deletion strains, locus YOR083W, strain WHI5, active compounds read low 0.745 | S. cerevisiae deletion strains, locus YOR106W, strain vam3, active compounds read low 0.0896 | S. cerevisiae deletion strains, locus YOR144C, strain elg1, active compounds read low 0.724 | S. cerevisiae deletion strains, locus YOR184W, strain ser1, active compounds read low 0.703 | S. cerevisiae deletion strains, locus YOR265W, strain rbl2, active compounds read low 0.849 | S. cerevisiae deletion strains, locus YOR270C, strain vph1, active compounds read low 0.607 | S. cerevisiae deletion strains, locus YOR290C, strain snf2, active compounds read low 0.676 | S. cerevisiae deletion strains, locus YPL051W, strain arl3, active compounds read low 0.568 | S. cerevisiae deletion strains, locus YPL078C, strain atp4, active compounds read low 0.795 | S. cerevisiae deletion strains, locus YPL240C, strain hsp82, active compounds read low 0.78 | S. cerevisiae deletion strains, locus YPL241C, strain CIN2, active compounds read low 0.928 | S. cerevisiae deletion strains, locus YPR163C, strain tif3, active compounds read low 0.755 | S. cerevisiae deletion strains, locus YPR167C, strain met16, active compounds read low 0.852 | S. cerevisiae deletion strains, strain wtn01, active compounds read low 0.843 | S. cerevisiae strains, strain wild type, active compounds read low 0.545
